# Laboratory results reported in PubChem BioAssay.
# Inconclusive results are not listed. Active and inactive are the calls of the source. Unless noted, the limit is not given here; nearly all actives have AC50 up to about 26 µM.
# Columns and labels:
# [1] = growth inhibition of DIPG glioma cells, dose response, cell-based, SU-DIPG-XVII, MIPE5.0, CellTiter-Glo, qHTS (AID 1347060); conditions: SU-DIPG-XVII viability, CellTiter-Glo ATP luminescence;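 as to AC50: cells exposed to compound for 48 hours before viability readout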
# [2] = growth inhibition of DIPG glioma cells, dose response, cell-based, SU-DIPG-XIII, MIPE5.0, CellTiter-Glo, qHTS (AID 1347064; cut-off not given, nearly all actives have AC50 up to about 23 µM;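 as to AC50: cells exposed to compound for 48 hours before the viability read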); conditions: SU-DIPG-XIII viability, CellTiter-Glo ATP luminescence
# [3] = viability loss in pontine glioma line – cell-based, SU-DIPG-XXV, MIPE5.0, CellTiter-Glo, qHTS, dose response (AID 1347065); conditions: CellTiter-Glo ATP luminescence;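 also: cells exposed to compound for 48 hours before ATP readout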
# [4] = SU-DIPG-XXV glioma cell viability, MIPE5.0 library, qHTS (AID 1347068; cut-off not given, nearly all actives have IC50 up to about 30 µM;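 as to IC50: cells exposed to compound for 48 hours before viability readout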)
# [5] = SU-DIPG-VI glioma cell viability, MIPE4.0 library, CellTiter-Glo luminescence, qHTS (AID 1347066; cut-off not given, nearly all actives have AC50 up to about 30 µM;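 also: cells exposed to compound for 48 hours before readout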); conditions: CellTiter-Glo ATP luminescence
# [6] = JHH-DIPG-1 glioma cell viability, MIPE5.0 library, CellTiter-Glo luminescence, qHTS (AID 1347067); conditions: JHH-DIPG-1 glioma viability, CellTiter-Glo ATP luminescence;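 also: cells exposed to compound for 48 hours before readout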
# [7] = modifiers of HSF1 nuclear foci, imaging, Selleck Cancer Library (AID 1347162; in the data active = plate-normalised HSF1 focus index below about 0.46); conditions: human cells, at 10 µM; SSMD: measured here: HSF1 foci SSMD mean; cell count: measured here: cell number; plate-normalised HSF1 focus index: stronger effect = lower value
# [8] = sensitizers of A549 cells to miR-34 induction, primary screen, imaging, A549 dox-inducible miR-34, nuclei and caspase counts (AID 1347080;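 active = compounds whose cell count with miR-34 switched on is under 0.7 times the count with it off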); conditions: A549 miR-34 inducible, Hoechst nuclei count, 48 h
# [9] = survival rescue of mitochondrial mutant cells in low glucose, primary screen, MELAS cybrids, Rieske KO mouse fibroblasts, CellTiter-Glo (AID 1508586;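 active = mean z-score across replicates of 1.96 or higher in either the MELAS or the Rieske mutant cell line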;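 also: z relative to plate mean and SD of compound and empty wells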)
# [10] = stronger effect = lower value, cell number ratio, induced over uninduced
# [11] = measured here: relative caspase fold change +Dox/-Dox
# [12] = measured here: total cells with miR-34 induction, stronger effect = lower value
# [13] = measured here: total cells without miR-34 induction
# [14] = MELAS cybrid survival, CellTiter-Glo 48 h, stronger effect = higher value
# [15] = Rieske KO mouse fibroblast survival, CellTiter-Glo 72 h
compound,measurement,setting,value
Cc1c(F)cccc1NC(=O)Nc1ccc(Cl)c(S(=O)(=O)[C@H]2CCCNC2)c1O,outcome,[1],inactive
same,outcome,[2],inactive
same,outcome,[3],inactive
same,outcome,[4],inactive
Cn1ncc(Cl)c1-c1cc(C(=O)N[C@H](CN)Cc2cccc(F)c2)sc1Cl,AC50,[1],5.9 µM (active)
same,AC50,[2],2.95 µM (active)
same,AC50,[3],3.72 µM (active)
same,outcome,[4],inactive
CC(C)(C(=O)NCC(F)(F)C(F)(F)F)C(=O)N[C@@H]1C(=O)Nc2ccccc2-c2ccccc21,outcome,[1],inactive
same,outcome,[2],inactive
same,outcome,[5],inactive
same,outcome,[6],inactive
same,outcome,[4],inactive
same,SSMD,[7],3.83
same,cell count,[7],7550
same,plate-normalised HSF1 focus index,[7],1.24 (inactive)
CS(=O)(=O)Nc1cc2occ(NC=O)c(=O)c2cc1Oc1ccccc1,outcome,[1],inactive
same,outcome,[2],inactive
same,outcome,[6],inactive
same,outcome,[4],inactive
CC(C)NC(=O)N1CC[C@H](N=C2Nc3cc(F)ccc3N(CC(F)F)c3ccc(Cl)cc32)C1,outcome,[1],inactive
same,outcome,[2],inactive
same,outcome,[6],inactive
same,outcome,[4],inactive
Cc1[nH]nc(C(F)(F)F)c1Cc1sc2c(c1C(=O)N1C[C@](C)(O)CO1)c(=O)n(C)c(=O)n2C(C)C,outcome,[1],inactive
same,outcome,[2],inactive
same,outcome,[6],inactive
same,outcome,[4],inactive
Cc1nc(NC(=O)N2CCCC2C(N)=O)sc1-c1ccnc(C(C)(C)C(F)(F)F)c1 (centres undefined),AC50,[1],5.25 µM (active)
same,AC50,[2],2.63 µM (active)
same,AC50,[3],2.35 µM (active)
same,IC50,[4],13.2 µM (active)
same,fold change,[8]; [10],0.937 (inactive)
same,fold change,[8]; [11],0.696
same,cell count,[8]; [12],5770
same,cell count,[8]; [13],6170
same,z-score,[9]; [14],-0.255 (inactive)
same,z-score,[9]; [15],-0.201
CNC(=O)c1ccc2c(C(=Nc3cccc(CN(C)C)c3)c3ccccc3)c(O)[nH]c2c1,outcome,[1],inactive
same,outcome,[2],inactive
same,outcome,[5],inactive
same,outcome,[6],inactive
same,outcome,[4],inactive
same,fold change,[8]; [10],0.967 (inactive)
same,fold change,[8]; [11],0.894
same,cell count,[8]; [12],7720
same,cell count,[8]; [13],7990
same,z-score,[9]; [14],-0.483 (inactive)
same,z-score,[9]; [15],-0.984
CN1CCN(C2CCN(C(=O)Nc3cc(Oc4ccc(NC(=O)C5(C(=O)Nc6ccc(F)cc6)CC5)c(F)c4)ccn3)CC2)CC1,AC50,[1],18.6 µM (active)
same,AC50,[2],20.9 µM (active)
same,AC50,[3],13.2 µM (active)
same,IC50,[4],23.5 µM (active)
same,fold change,[8]; [10],0.875 (inactive)
same,fold change,[8]; [11],0.529
same,cell count,[8]; [12],3130
same,cell count,[8]; [13],3570
same,z-score,[9]; [14],-0.56 (inactive)
same,z-score,[9]; [15],0.282
